In the supplement of paper PMC12494721:
Structures can show the parent of a compound that is named as a salt.

Legend:
Settings in all cases: incubation time: 27 h, anaerobic, 37 °C;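 for the amine columns active = adjusted P below 0.05 in both replicates with a change the same way and a mean fold change under 0.8 or over 1.25; inactive = the rest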
[1] = system: Clostridium sporogenes DSM 1664; experiment: growth (OD595) fold change vs plate DMSO controls (fold change (ratio)); higher = more growth
In short: (§1)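 The measure reported is growth, taken as fold change against the median of DMSO controls on the same plate. Anaerobic mGAM cultures in 96-well plates (27 h, 37 °C) were read at 595 nm, blank-subtracted, corrected for compound background using 20 µM compound solutions in water, and multiplied by a calibration factor of 5 to give OD. Any fold change above 1.5 became NA, and 2 biological replicates were averaged.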

[2] = system: Escherichia coli IAI1; experiment: as above
In short: as §1

[3] = system: Klebsiella aerogenes DSM 30053; experiment: as above
In short: as §1

[4] = system: Ruminococcus gnavus DSM 108212; experiment: as above
In short: as §1

[5] = system: Klebsiella aerogenes DSM 30053; experiment: fold change of Histamine concentration vs plate DMSO controls (fold change (ratio)); higher = more amine produced, active = hit call of the paper (significant change in both replicates, either direction)
In short: (§2)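 Anaerobic mGAM cultures of four gut bacterial strains were grown at 37 °C for 27 h in 80 µL wells, starting at OD 0.1 before 1:1 dilution. Compounds were at 20 µM final (sweeteners 50 µM). Whole cultures were extracted with cold acetonitrile/methanol containing 0.1% formic acid and centrifuged. Amines were quantified by LC–triple-quadrupole MS (dynamic MRM) against external calibration curves and drift-corrected within batch. Each value is the fold change versus plate DMSO controls, averaged over 2 biological replicates.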

[6] = system: Clostridium sporogenes DSM 1664; experiment: fold change of Tryptamine concentration vs plate DMSO controls (fold change (ratio)); higher = more amine produced, active = hit call of the paper (significant change in both replicates, either direction)
In short: as §2

[7] = system: Ruminococcus gnavus DSM 108212; experiment: as above
In short: as §2

[8] = system: Escherichia coli IAI1; experiment: fold change of Putrescine concentration vs plate DMSO controls (fold change (ratio)); higher = more amine produced, active = hit call of the paper (significant change in both replicates, either direction)
In short: as §2

[9] = system: Klebsiella aerogenes DSM 30053; experiment: as above
In short: as §2

[10] = system: Escherichia coli IAI1; experiment: fold change of Cadaverine concentration vs plate DMSO controls (fold change (ratio)); higher = more amine produced, active = hit call of the paper (significant change in both replicates, either direction)
In short: as §2

[11] = system: Klebsiella aerogenes DSM 30053; experiment: as above
In short: as §2

[12] = system: Ruminococcus gnavus DSM 108212; experiment: fold change of 2-Phenylethylamine concentration vs plate DMSO controls (fold change (ratio)); higher = more amine produced, active = hit call of the paper (significant change in both replicates, either direction)
In short: as §2

Compound | growth [1] | growth [2] | growth [3] | growth [4] | fold change of Histamine concentration [5] | fold change of Tryptamine concentration [6] | fold change of Tryptamine concentration [7] | fold change of Putrescine concentration [8] | fold change of Putrescine concentration [9] | fold change of Cadaverine concentration [10] | fold change of Cadaverine concentration [11] | fold change of 2-Phenylethylamine concentration [12]
CC1(C)S[C@@H]2[C@H](NC(=O)[C@H](N)c3ccc(O)cc3)C(=O)N2[C@H]1C(=O)O [Amoxicillin] (20 µM) | 0 | 0.796 | 0.828 | 0.198 | 1.1 (inactive) | 0.0237 (active) | 0.0355 (active) | 3.1 (active) | 1.05 (inactive) | 1.41 (inactive) | 1.06 (inactive) | 0.0375 (active)
Cc1cccc(C)c1NC(=O)CN1CCN(CCCC(c2ccc(F)cc2)c2ccc(F)cc2)CC1 [Lidoflazine] (20 µM) | 0.947 | 1 | 1.05 | 1.22 | 1.01 (inactive) | 1.04 (inactive) | 0.863 (inactive) | 1.09 (inactive) | 1 (inactive) | 0.995 (inactive) | 0.996 (inactive) | 0.906 (inactive)
CC(COc1ccccc1)N(CCCl)Cc1ccccc1 (stereo not given) [Phenoxybenzamine hydrochloride] (20 µM) | 0.887 | 1.03 | 1.01 | 1.02 | 1.02 (inactive) | 1 (inactive) | 1.01 (inactive) | 1.02 (inactive) | 1.02 (inactive) | 0.963 (inactive) | 0.985 (inactive) | 1.05 (inactive)
CC[C@H]1OC(=O)[C@H](C)[C@@H](O[C@H]2C[C@@](C)(OC)[C@@H](O)[C@H](C)O2)[C@H](C)[C@@H](O[C@@H]2O[C@H](C)C[C@H](N(C)C)[C@H]2O)[C@](C)(O)C[C@@H](C)/C(=N\OCOCCOC)[C@H](C)[C@@H](O)[C@]1(C)O [Roxithromycin] (20 µM) | 0.00175 | 0.826 | 0.95 | 0.194 | 0.995 (inactive) | 0.0367 (active) | 0.0981 (active) | 0.576 (active) | 0.973 (inactive) | 0.909 (inactive) | 1 (inactive) | 0.123 (active)
CC(C)C(=O)OCC(=O)[C@@]12O[C@H](C3CCCCC3)O[C@@H]1C[C@H]1[C@@H]3CCC4=CC(=O)C=C[C@]4(C)[C@H]3[C@@H](O)C[C@@]12C [Ciclesonide] (20 µM) | 1.08 | 1.12 | 1.01 | 1.17 | 1.02 (inactive) | 0.953 (inactive) | 0.966 (inactive) | 1.11 (inactive) | 0.999 (inactive) | 0.979 (inactive) | 0.99 (inactive) | 0.956 (inactive)
CC(=O)OCC(=O)[C@@]1(O)CC[C@H]2[C@@H]3CCC4=CC(=O)C=C[C@]4(C)[C@@]3(F)[C@@H](O)C[C@@]21C [Isoflupredone acetate] (20 µM) | 0.985 | 1.02 | 0.983 | 1 | 1.09 (inactive) | 1.03 (inactive) | 1.1 (inactive) | 1 (inactive) | 1.03 (inactive) | 0.988 (inactive) | 1.11 (inactive) | 1.22 (inactive)
Nc1nc(CC(=O)Nc2ccc(CCNC[C@H](O)c3ccccc3)cc2)cs1 [Mirabegron] (20 µM) | 1.09 | 1.01 | 1.13 | 0.987 | 0.931 (inactive) | 1.02 (inactive) | 0.999 (inactive) | 0.977 (inactive) | 1.01 (inactive) | 1.06 (inactive) | 1.01 (inactive) | 1.05 (inactive)
O=S(=O)(O)CCS [Coenzyme M] (20 µM) | 0.917 | 1.06 | 1 | 1.01 | 1.12 (inactive) | 1.02 (inactive) | 0.951 (inactive) | 1.03 (inactive) | 1.01 (inactive) | 0.979 (inactive) | 0.986 (inactive) | 0.902 (inactive)
O=C(NCCO[N+](=O)[O-])c1cccnc1 [Nicorandil] (20 µM) | 1.03 | 0.985 | 0.928 | 1.35 | 1.06 (inactive) | 1.04 (inactive) | 1.03 (inactive) | 1.05 (inactive) | 1.03 (inactive) | 0.981 (inactive) | 1 (inactive) | 1 (inactive)
COC(=O)N/N=C/c1c[n+]([O-])c2ccccc2[n+]1[O-] [Carbadox] (20 µM) | 0.00259 | 0.0346 | 0.0738 | 0.0392 | 0.0834 (active) | 0.00903 (active) | 0.0355 (active) | 0.388 (active) | 0.377 (active) | 0.187 (active) | 0.983 (inactive) | 0.0387 (active)
NS(=O)(=O)c1cc2c(cc1Cl)NC(CC1CCCC1)NS2(=O)=O (stereo not given) [Cyclopenthiazide] (20 µM) | 1.33 | 1.03 | 0.98 | 0.993 | 1.01 (inactive) | 1.03 (inactive) | 1.04 (inactive) | 1.07 (inactive) | 1.01 (inactive) | 0.979 (inactive) | 0.996 (inactive) | 1.04 (inactive)
COCCOC(=O)C1=C(C)NC(C)=C(C(=O)OC/C=C/c2ccccc2)C1c1cccc([N+](=O)[O-])c1 (stereo not given) [Cilnidipine] (20 µM) | 1.19 | 0.996 | 1.16 | 0.973 | 0.989 (inactive) | 0.918 (inactive) | 0.945 (inactive) | 1 (inactive) | 1.01 (inactive) | 0.982 (inactive) | 1.03 (inactive) | 0.905 (inactive)
CCCN(CCC)CCc1cccc2c1CC(=O)N2 [Ropinirole hydrochloride] (20 µM) | 1.07 | 0.95 | 0.961 | 1.02 | 1.08 (inactive) | 1 (inactive) | 1 (inactive) | 0.952 (inactive) | 1.02 (inactive) | 0.978 (inactive) | 0.986 (inactive) | 1.02 (inactive)
Nc1c2c(nc3ccccc13)CCCC2 [Tacrine hydrochloride] (20 µM) | 0.896 | 0.951 | 0.932 | 0.696 | 1.05 (inactive) | 1.03 (inactive) | 1.12 (inactive) | 0.945 (inactive) | 0.94 (inactive) | 1.04 (inactive) | 1.15 (inactive) | 1.32 (active)
COc1c(N2CCNC(C)C2)c(F)cc2c(=O)c(C(=O)O)cn(C3CC3)c12 (stereo not given) [Gatifloxacin] (20 µM) | 0.0115 | 0.0496 | 0.235 | 0.0125 | 0.285 (active) | 0.0452 (active) | 0.226 (active) | 0.888 (inactive) | 1.02 (inactive) | 0.264 (active) | 0.97 (inactive) | 0.226 (active)
CC(C)NCC(O)c1ccc(O)c(O)c1 (single isomer, unassigned; (-)) [(-) Isoproterenol hydrochloride] (20 µM) | 1.02 | 0.976 | 1.15 | 0.899 | 0.874 (inactive) | 1.03 (inactive) | 0.857 (inactive) | 1 (inactive) | 0.996 (inactive) | 0.982 (inactive) | 1.02 (inactive) | 0.814 (inactive)
CN(N=O)C(=O)N[C@H]1C(O)O[C@H](CO)[C@@H](O)[C@@H]1O (mixture of isomers) [Streptozotocin] (20 µM) | 1.04 | 1.19 | 1 | 0.279 | 0.835 (inactive) | 0.798 (inactive) | 0.312 (active) | 1.04 (inactive) | 0.962 (inactive) | 1.31 (active) | 0.993 (inactive) | 0.376 (inactive)
CC(C(=O)O)c1ccc(-c2ccccc2)c(F)c1 (stereo not given) [Flurbiprofen] (20 µM) | 0.961 | 1 | 1 | 1.02 | 1.07 (inactive) | 1.02 (inactive) | 0.937 (inactive) | 1.06 (inactive) | 1.03 (inactive) | 1 (inactive) | 1.01 (inactive) | 0.882 (inactive)
C[C@H](O)C(=O)Nc1c(I)c(C(=O)NC(CO)CO)c(I)c(C(=O)NC(CO)CO)c1I [Iopamidol] (20 µM) | 1.2 | 1.02 | 1.05 | 1.25 | 1.04 (inactive) | 1.03 (inactive) | 1.07 (inactive) | 0.979 (inactive) | 0.995 (inactive) | 0.999 (inactive) | 1.01 (inactive) | 1.05 (inactive)
OC[C@@H](O)[C@@H](O)CO [Erythritol] (50 µM) | 0.882 | 1.12 | 0.977 | 1.02 | 1.05 (inactive) | 1 (inactive) | 0.974 (inactive) | 1.03 (inactive) | 0.995 (inactive) | 1.05 (inactive) | 0.993 (inactive) | 0.945 (inactive)
CCc1nc(N)nc(N)c1-c1ccc(Cl)cc1 [Pyrimethamine] (20 µM) | 1.05 | 0.96 | 0.961 | 1.17 | 1.07 (inactive) | 1.01 (inactive) | 0.912 (inactive) | 0.792 (inactive) | 0.977 (inactive) | 1.32 (active) | 0.989 (inactive) | 0.819 (inactive)
Nc1ccc(S(=O)(=O)Nc2ccccn2)cc1 [Sulfapyridine] (20 µM) | 0.891 | 1.06 | 1.04 | 1.03 | 1.05 (inactive) | 0.998 (inactive) | 1.02 (inactive) | 1.01 (inactive) | 1 (inactive) | 0.955 (inactive) | 0.994 (inactive) | 1.03 (inactive)
CC(C)(C)CC(C)(C)c1ccc(O)c(Cc2ccc(Cl)cc2Cl)c1 [Clofoctol] (20 µM) | 0.000434 | 0.973 | 1.01 | 0.559 | 1.01 (inactive) | 0.0134 (active) | 0.143 (active) | 0.999 (inactive) | 1.01 (inactive) | 1.01 (inactive) | 1.01 (inactive) | 0.132 (active)
CO/N=C(\C(=O)N[C@@H]1C(=O)N2C(C(=O)O)=C(COC(C)=O)CS[C@H]12)c1csc(N)n1 [Cefotaxime sodium salt] (20 µM) | 0.00126 | 0.00374 | 0.601 | 0.2 | 0.733 (inactive) | 0.0286 (active) | 0.0769 (active) | 0.143 (active) | 0.729 (inactive) | 0.574 (active) | 1.02 (inactive) | 0.055 (active)
CC(=O)CCCCn1c(=O)c2c(ncn2C)n(C)c1=O [Pentoxifylline] (20 µM) | 1.01 | 0.995 | 1.06 | 0.929 | 1 (inactive) | 1.03 (inactive) | 0.965 (inactive) | 1 (inactive) | 1.02 (inactive) | 1.04 (inactive) | 1.02 (inactive) | 0.947 (inactive)
